From the antibiotic and cytotoxicity screens of Wong et al. (2023)
The whole screen tested about 39,000 compounds, of which about 1,500 (3.8%) were called active. This is one part of a sample in which actives are shown more often than they occur.

test system: HSkMC (human skeletal muscle cells); test: cytotoxicity call (relative viability < 0.9); conditions: 10 µM

| Structure (SMILES) | cytotoxicity call |
| --- | --- |
| C[C@H](CO)N1C[C@H](C)[C@@H](CN(C)Cc2ccc(Cl)c(Cl)c2)Oc2c(NC(=O)Nc3ccc(C(F)(F)F)cc3)cccc2C1=O | active |
| C[C@H]1CN([C@@H](C)CO)C(=O)c2cccc(NC(=O)c3ccncc3)c2O[C@H]1CN(C)Cc1ccc(Oc2ccccc2)cc1 | inactive |
| C#CC1(O)CCC2C3CCC4=CCCCC4C3CCC21C (stereo unspecified) | active |
| C[C@H](CO)N1C[C@H](C)[C@H](CN(C)Cc2ccccc2)Oc2ccc(NS(=O)(=O)c3cn(C)cn3)cc2CC1=O | inactive |
| C[C@@H]1CN([C@@H](C)CO)C(=O)c2cc(NC(=O)Nc3ccc(F)cc3)ccc2O[C@H]1CN(C)Cc1ccc(Oc2ccccc2)cc1 | inactive |
| C[C@@H]1CN([C@@H](C)CO)C(=O)c2cccc(NC(=O)NC3CCCCC3)c2O[C@H]1CN(C)Cc1ccc(C(F)(F)F)cc1 | inactive |
| C[C@H](CO)N1C[C@H](C)[C@@H](CN(C)C(=O)Nc2cccc3ccccc23)Oc2ccc(NC(=O)Cc3ccccc3)cc2CC1=O | active |
| C=CCN1C(=O)[C@@]2(O[C@@H](CCO)[C@H]([Si](C)(C)c3ccc(OC)cc3)[C@H]2C)c2cc(N3C(=O)c4cccc5cccc3c45)ccc21 | active |
| C[C@@H]1CCCCO[C@@H](CN(C)Cc2ccccc2)[C@@H](C)CN([C@@H](C)CO)C(=O)c2cc(NC(=O)CCC(F)(F)F)ccc2O1 | inactive |
| C[C@@H]1CN([C@H](C)CO)S(=O)(=O)c2ccc(C#Cc3ccccc3)cc2O[C@@H]1CN(C)S(C)(=O)=O | inactive |
| C[C@H](CO)N1C[C@H](C)[C@@H](CN(C)C(=O)C2CCOCC2)Oc2ncc(-c3cccc(C#N)c3)cc2C1=O | inactive |
| C[C@H](CO)N1C[C@H](C)[C@H](CN(C)C(=O)Nc2ccc(C(F)(F)F)cc2)Oc2c(NC(=O)Nc3ccccc3)cccc2C1=O | inactive |
| C=CC[C@@H](CC(=O)N[C@H](CO)Cc1ccccc1)C(=O)N[C@H](COC(=O)[C@@H](CC=C)Cc1ccc(F)cc1)Cc1c[nH]c2ccccc12 | inactive |
| Cc1noc(C)c1S(=O)(=O)N(C)C[C@H]1Oc2ccc(NC(=O)Cn3cnnn3)cc2CC(=O)N([C@@H](C)CO)C[C@@H]1C | inactive |
| C[C@@H]1CN([C@@H](C)CO)C(=O)Cc2cc(NC(=O)Nc3ccccc3)ccc2O[C@@H]1CN(C)C(=O)Nc1ccc(C(F)(F)F)cc1 | inactive |
| Cc1noc(C)c1NC(=O)Nc1ccc2c(c1)C(=O)N([C@@H](C)CO)C[C@H](C)[C@H](CN(C)S(=O)(=O)c1ccc(F)cc1)OCCCC[C@@H](C)O2 | inactive |
| CC(C)[Si]1(C(C)C)OCc2cc(-c3ccc(-c4ccc(Cl)c(Cl)c4)o3)nc(CCc3ccccc3)c21 | inactive |
| Cc1noc(C)c1S(=O)(=O)N(C)C[C@@H]1Oc2ccc(NS(=O)(=O)c3cccs3)cc2CC(=O)N([C@H](C)CO)C[C@H]1C | inactive |
| C[C@@H]1CN([C@@H](C)CO)C(=O)c2cccc(NC(=O)Nc3cccc4ccccc34)c2O[C@@H]1CN(C)S(=O)(=O)c1cccs1 | inactive |
| C[C@@H]1CN([C@H](C)CO)C(=O)c2cccc(NC(=O)Nc3ccc(F)cc3)c2O[C@H]1CN(C)Cc1ccc(-c2ccccc2)cc1 | inactive |
| COc1ccc(NC(=O)N(C)C[C@H]2Oc3ccc(NS(C)(=O)=O)cc3C(=O)N([C@H](C)CO)C[C@H]2C)cc1 | inactive |
